Consider 22 sequences from the supplement of paper PMC6555819.

The subject of the assay is PXR:RXRa (NR concentration 270 nM, RXRa partner concentration 90 nM). Put plainly: PBM binding z-score (relative to random genomic background probes); higher = stronger binding; sequences stand for … in GC…GCGATTGACAGCGTAGAATGAAGG
In a few lines:
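Each nuclear receptor dimer, without ligand, was incubated for 1 h on custom Agilent 4×180K protein-binding microarrays. Binding was detected with antibodies against each partner (one per run), and scanned fluorescence was regression-normalized. The binding z-scores are referenced to random human genomic background probes.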
Take ATATGTAGGTTAGCTGTGGTCATTCAGACTAGGC: the PBM binding z-score was found to be 1.3.
For TCTCGGAGGACACGAAAGGTCAGCGCTCGACATC, the PBM binding z-score stood at 4.36.
On to TCCTGTAGATCAAAGGTTAAGAAAGCCGAAGCCT, for which the PBM binding z-score was found to be 1.72.
Turning to TCTAGTTGGTCGAAGGTCACACACTCGAAATGCG, the PBM binding z-score turned out to be 3.66.
The value for TCATATAGGTAAAGGTGAAAGTCGAACGATATGA was 1.13; that for TAGCCTAGGTCATTCATGGGCCAGTATAGAAAGC was 1.66; that for AGAATGAGCTTATACGTAGATCAGGGAAGAAAGT was -0.359.
As for GCGACTGGGGCAAAGCAGGTTACCATAAGGTTGG, the figure is 0.415; as for ACTAGTTTGTCAGCTGAGGTCACACACAATTCGG, 4.87; as for ATACCAAGGTGTTCGTGAGGTCGTTGATACTAAC, 2.41.
For CCAGACAGGTGAAAGGTAAGTCAGTCTGGTACGC, the PBM binding z-score was 0.517.
The value for AGAATGAGGTTATACGTATATCAGGGAAGAAAGT was 1.45; that for GCTATTAGTTGAAAGGGCTACCGAATGATTCTCG was -0.465.
As for CCTACTGGGCCAAAGGTCATTGTTTCCAATGCTC, the figure is 5.37.
The value for GCTAGCAGGCCATTTGGGTCTCTCAATGACGGGC was -0.469; that for TCGAGTAGGTTAGTTGGGGCATTCAGCCAACATA was -0.283; that for AATACAGGGCCACTAGGCCAGAGTAGGTACGAAT was -0.239.
Regarding ATACGTAGGTTAGCTGGGGTCATTCAGACTAGGC, the PBM binding z-score stood at 6.17.
As for GCTAGTTGGCCAGTAAAAGGTCACACACCGGTCG, the figure is 4.62; as for TGTCAAAGTTCAGAGGTAACGTAAGTATCCACAC, 3.39; as for ATCTCTAGGTCAGACTCAGTTCAGTGAAGAACGC, 4.07.
As for TCACATAGGTAAAAGGTGAAAGTCGGTGTGGTAA, the PBM binding z-score was determined as 1.81.
